Compounds with a hit are over-represented: about 8.5% of the library has one in this group of screens.
GoLoco inh red: inhibitors of human Gai1-RGS12 GoLoco interaction (red fluorophore) | 230,000 compounds, 0.44% hits | Potency, µM (series often up to 61.6 µM), without a hit: top-dose activity, negative = inhibition, hits mostly inhibitors | P63096 | AID 880 | Gai1:RGS12 GoLoco peptide FP, rhodamine, 10 min; active means well fitted inhibition curve with a large enough effect, not every such curve was filed as active; inactive means no such curve, though single readings can be large or run the other way; further: potency means the concentration at half of the fitted maximal effect; nearly all actives have a fitted effect of over 30% in size
ALDH1A1 inh: inhibitors of human aldehyde dehydrogenase 1A1; 220,000 compounds, 7.3% hits; Purified ALDH1A1, NADH fluorescence, propionaldehyde substrate; Potency, µM (titrated, usually from 75.3 µM), for the others: at the highest dose activity, negative = inhibition, actives largely listed as inhibitors; AID 1030; P00352; active means well fitted inhibition curve with a large enough effect, not every such curve was filed as active; inconclusive means small, poorly fitted or top-dose-only effect, or another doubt; inactive means no such curve, though single readings can be large or run the other way;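 further: potency means the concentration at half of the fitted maximal effect; plate controls were no enzyme wells and a reference inhibitor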
Target sequence (P00352 whole entry, looked up): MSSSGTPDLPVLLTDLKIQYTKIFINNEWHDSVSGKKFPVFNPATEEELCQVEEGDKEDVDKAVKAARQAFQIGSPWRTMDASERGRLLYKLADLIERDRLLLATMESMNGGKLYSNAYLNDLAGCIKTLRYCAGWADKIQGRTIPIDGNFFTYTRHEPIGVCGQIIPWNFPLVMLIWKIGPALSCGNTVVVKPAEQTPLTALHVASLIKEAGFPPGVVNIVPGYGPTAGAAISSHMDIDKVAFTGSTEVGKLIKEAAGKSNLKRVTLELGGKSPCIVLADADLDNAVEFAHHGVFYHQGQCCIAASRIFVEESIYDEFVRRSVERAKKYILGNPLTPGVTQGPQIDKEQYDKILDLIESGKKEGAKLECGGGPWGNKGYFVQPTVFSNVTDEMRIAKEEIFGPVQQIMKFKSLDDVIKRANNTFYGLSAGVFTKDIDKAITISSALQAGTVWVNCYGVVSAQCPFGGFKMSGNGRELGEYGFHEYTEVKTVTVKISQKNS
Coupling enz: inhibits coupling enzyme system, counter-screen for aldolase hits; coupling enzyme system counterscreen, AmpLite Red fluorescence; activity change, negative = inhibition, % at 58.2 µM, hits read low; 290,000 compounds, 0.67% hits; AID 2472; in the data active means activity change below about -30%
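Coupling enzymes only (glyceraldehyde-3-phosphate) + compound, at 57.5 uM final, 10 min RT; add substrate/coupling/AmpLite Red mix, 20 min RT; fluorescence ex 525/em 598 nm. Actives flag coupling-system interference.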
KDM4E inh: JMJD2E (human) inhibition; B2RXH2; 230,000 compounds, 1.6% hits; Potency, µM (titrated, usually from 57.1 µM), for the others: at the top dose activity change, negative = inhibition, usual class: inhibitors; JMJD2E catalytic domain, FDH-coupled NADH fluorescence (FDH is formaldehyde dehydrogenase); AID 2147; active means well fitted inhibition curve with a large enough effect, not every such curve was filed as active; inconclusive means small, poorly fitted or top-dose-only effect, or another doubt; inactive means no such curve, though single readings can be large or run the other way;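 further: potency means the concentration at half of the fitted maximal effect; 0% = wells with enzyme and -100% = buffer wells without enzyme; nearly all actives have a fitted effect of over 50% in size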
Sfp PPTase inh: Sfp phosphopantetheinyl transferase inhibition; Q9F4F7; Biochemical Sfp PPTase activity, qHTS; Potency, µM, without a hit: largest response in the series, negative = inhibition, most hits filed as inhibitors; 310,000 compounds, 3.5% hits;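 further: the enzyme is Sfp with the accession as filed and its product quenches rhodamine fluorescence; potency means the concentration at half of the fitted maximal effect; 0% = enzyme reaction without inhibitor and -100% = no enzyme wells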
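Buffer: 50 mM Hepes-Na pH 7.6, 10 mM MgCl2, 0.01% Nonidet P-40, 0.01% BSA. Enzyme 15 nM, pre-exposed to compound 15 min; substrates then added and fluorescence change tracked over 30 min.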
NPSR antagonist: blocks cAMP signaling of the human neuropeptide S receptor; Q6W5P4; CHO-NPSR cells, cAMP TR-FRET, antagonist mode; Potency, µM (top dose mostly 38.3 µM), for the others: top-dose activity change, negative = inhibition, most hits filed as inhibitors; 220,000 compounds, 1% hits; AID 1461; further: potency means the concentration at half of the fitted maximal effect; nearly all actives have a fitted effect of over 50% in size
Sfp inh conf: Sfp phosphopantetheinyl transferase inhibition, confirmation; AID 2701; Sfp PPTase enzymatic assay, qHTS titration; Potency, µM (doses to about 114 µM), inactives show at the highest dose activity change, negative = inhibition, most hits filed as inhibitors; shares compounds with Sfp PPTase inh; 380 compounds, 79% hits;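 further: potency means the concentration at half of the fitted maximal effect; plate controls were uninhibited Sfp reaction for no effect and no enzyme control for full effect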
Target sequence (Q9F4F7 whole entry, looked up): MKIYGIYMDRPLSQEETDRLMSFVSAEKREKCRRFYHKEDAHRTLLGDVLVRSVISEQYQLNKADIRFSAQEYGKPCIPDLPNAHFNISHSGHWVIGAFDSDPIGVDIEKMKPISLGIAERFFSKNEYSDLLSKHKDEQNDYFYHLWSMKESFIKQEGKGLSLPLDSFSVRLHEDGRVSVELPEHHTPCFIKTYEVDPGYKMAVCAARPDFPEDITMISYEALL
Sfp PPTase gel: Inhibits B. subtilis Sfp phosphopantetheinylation. purified Sfp, gel-based phosphopantetheinylation read-out. Potency, µM, most hits filed as inhibitors. 210 compounds, 20% hits. shares compounds with Sfp PPTase inh;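 active means potency below 100 µM; inconclusive means dose-dependent response but potency above 100 µM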;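 further: band intensities scaled against SCH202676 control wells before curve fitting; potency is an IC50 for inhibitors of Sfp transfer activity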
Active calls of the source: *; i = inactive; ? = inconclusive; · = not tested or not shown; ! = not confirmed by another sample; [ ] = dose if it differs, or a comment. Unless noted, the call rests on the fitted dose curve; in most records, active means well fitted curve in the direction sought with a large enough effect; inconclusive means small, poorly fitted or top-dose-only effect, or another doubt; inactive means no such curve, though single readings can be large; an effect the other way counts as inactive or inconclusive. Unless noted, on the % scale 0 is the no-effect control and ±100 the full control effect.

SMILES	GoLoco inh red	ALDH1A1 inh	Coupling enz	KDM4E inh	Sfp PPTase inh	NPSR antagonist	Sfp inh conf	Sfp PPTase gel
CCC(C(=O)Nc1nc(C)c(C(=O)OC)s1)c1ccccc1 (configuration not stated)	10%	-4%	2	0%	-14%	-49%	·	·
CCN(CC)CCOCCOC(=O)C1(c2ccccc2)CCCC1	-10%	-2%	1	?	50µM*!	6%[46.1 µM]	?	i
CNC(=S)Nc1cc(S(=O)(=O)Nc2cc(Cl)ccc2Cl)ccc1N1CCCC1	·	·	5	·	-9%	·	·	·
Cc1ccc(S(=O)(=O)N2CCc3ccccc3C2)cc1C	·	·	1	·	5%	·	·	·
c1ccc(OCc2nnc3sc(-c4cccs4)nn23)cc1	1%	3.5µM*	-5	-18%	10µM*	-8%[46.1 µM]	9.4µM*	·
CCN1CCCC1CNC(=O)c1cc([N+](=O)[O-])c(N(C)C)cc1OC (configuration not stated)	·	·	-2	·	14%	·	·	·
O=C(NCc1ccccc1)C1(C(F)(F)F)C/C(=C\Cc2ccccc2)CCCO1 (configuration not stated)	·	·	1	·	4%	·	·	·
Nc1nc(SCC(=O)NC2CCCCC2)n[nH]1	·	·	·	·	-3%	·	·	·
OCCn1c(CSc2nnc(-c3ccco3)n2-c2ccccc2)nc2ccc(Cl)cc21	10%	13µM*	5	-10%	4µM*	-5%[46.1 µM]	12µM*	i
Nc1cccnc1Sc1cccc(Cl)c1	-9%	?	3	?	3.2µM*	9%[46.1 µM]	19µM*	·
OC(CN1CCNCC1)Cn1c2ccc(Br)cc2c2cc(Br)ccc21 (configuration not stated)	-6%	9%	1	-10%	35µM*	·	-9%	i
c1ccc(-c2nnc(CN3CCCc4ccccc43)o2)cc1	61%	8.9µM*	-21	?	14µM*	-6%[46.1 µM]	47µM*	?
CCC1=C[C@@H]2CN(C1)Cc1c([nH]c3ccccc13)[C@@](C(=O)OC)(c1cc3c(cc1OC)N(C)[C@H]1[C@@](O)(C(=O)OC)[C@H](OC(C)=O)[C@]4(CC)C=CCN5CC[C@]31[C@@H]54)C2	·	·	-7	·	14µM*	·	?	56µM*
Nn1c(=O)c2ccccc2n2c(SCc3ccc(C(F)(F)F)cc3)nnc12	2%	22µM*	0	-1%	45µM*	-15%[46.1 µM]	?	i
Oc1ccc(NCc2cccc(OCc3ccc(F)cc3)c2)cc1	-22%	?	-45*	-2%	16µM*	13%	53µM*	?
CC(C)(C)NC(=O)C(c1cccnc1)N(C(=O)c1ccc(Cl)nc1)C1CCCC1 (configuration not stated)	-3%	5.6µM*	-51*	0%	3.5µM*	20%	0%	i
COc1cc([N+](=O)[O-])ccc1NC(=O)NCc1ccco1	8%	?	-1	0%	-7%	-10%	·	·
COc1cc2c(cc1OC)C(COc1ccccc1OC)N(C(C)=O)CC2 (configuration not stated)	·	·	1	·	0%	·	·	·
O=C(CSc1ccc(-c2ccco2)nn1)c1ccccc1	0%	8.9µM*	2	?	3.2µM*	-29%[46.1 µM]	9.4µM*	·
COc1ccc(CNC(=O)CN(C(=O)CCC(=O)Nc2ccccn2)c2ccc3c(c2)OCO3)cc1	·	·	1	·	10%	·	·	·
Cc1n[nH]c(=O)nc1NCc1ccco1	5%	2%	2	-7%	-19%	-7%[46.1 µM]	·	·
On1c2c(c3c4nonc4ccc31)CCCC2	-4%	32µM*	-60*	-10%	45µM*	-4%[46.1 µM]	66µM*	·
COc1ccc(C(C)=O)cc1COC(=O)c1cc(=O)c2ccccc2o1	·	·	-4	·	-5%	·	·	·
COc1ccccc1NS(=O)(=O)c1cc(C(=O)O)ccc1F	·	0%	·	·	·	·	·	·
COc1ccc(NC(=S)N(CCC(C)C)C2CCN(C(C)C)CC2)cc1Cl	·	·	-47*	·	4µM*	·	1.9µM*	·
SMILES	GoLoco inh red	ALDH1A1 inh	Coupling enz	KDM4E inh	Sfp PPTase inh	NPSR antagonist	Sfp inh conf	Sfp PPTase gel
O=C(CNCc1ccc(Cl)cc1)Nc1ccc(C(=O)N2CCCCCC2)cc1	·	·	4	·	-21%	·	·	·
COc1cccc(CNc2ccc(N3CCC(C)CC3)cc2)c1OC	-24%	13µM*	-11	13µM*	10µM*	-8%[46.1 µM]	?	i
COc1ccccc1-c1nnc(SCC(=O)NC2CCCCC2)o1	7%	7%	5	4%	-3%	1%	·	·
COc1ccccc1C(=O)Nc1ccnn1C1CCN(CCC(C)c2ccc(C)o2)CC1 (configuration not stated)	·	·	1	·	50µM*	·	19µM*	·
Nc1c(C(=O)NC2CC2)sc2nc3c(c(-c4ccco4)c12)CC/C3=C/c1ccco1	53%	16µM*	-35*	?	5µM*	-10%	8.3µM*	·
CC/C(O)=C(/C#N)c1nnc2n1CCCCC2	7%	?	5	-19%	14µM*	-4%[46.1 µM]	3%	i
CCOC(=O)c1c(C)n(O)c2ccc(Cl)cc2c1=O	-8%	?	-26	?	35µM*	-12%[46.1 µM]	74µM*	i
CCN(CC)S(=O)(=O)c1ccc2c(c1)nc(CCC(=O)O)n2C	124%	11µM*	3	11%	20µM*	3%	47µM*	·
CC(=O)N1CCN(c2ccc(NC(=O)c3ccc(Cl)c([N+](=O)[O-])c3)cc2)CC1	·	·	1	·	8%	·	·	·
O=C(O)CSc1nnc2n(-c3ccccc3)c(=O)c3ccccc3n12	·	·	7	·	10%	·	·	·
CC(C)(C)c1ccc(Cn2nnc3c(=O)[nH]c(C4CCCN(C(=O)c5cccs5)C4)nc32)cc1 (configuration not stated)	·	·	-1	·	-21%	·	·	·
COc1ccc(/C=N/NC(=O)CCC(=O)Nc2ccccc2)cc1OC	4%	12%	-1	-2%	11%	11%	·	·
Cc1nc2sc3c(c2c(=O)o1)CCC3	17%	25µM*	-5	-2%	16µM*	-1%[46.1 µM]	?	?
NC(=O)c1sc2nc(-c3ccco3)ccc2c1N	-1%	?	-1	?	5µM*	2%[46.1 µM]	6.6µM*	i

Screening results as filed in PubChem BioAssay.
